The values that follow come from PubChem BioAssay (NCI).

“And” between values parts separate entries of the source, which are not always exact repeats. Equal values may be shown once. The panel holds about 83,000 compounds, 20% with a hit somewhere; the sample as a whole holds those more often.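 Activity criterion: percent growth below 10, measured after cells in 96-well plates were exposed to a single compound concentration for 48 hours.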 The source made the active and inactive calls.

In the assay the test system is MDA-MB-468 breast. The assay is described as follows: NCI-60 one-dose screen, 48 h (100 = growth as untreated, 0 = no growth, -100 = all killed). To be noted: 10 µM unless noted.
For `COc1ccc(-c2cc(-c3cc(OC)c(OC)c(OC)c3)c(C#N)c(=O)n2CCCCCC(=O)NO)cc1`, the growth is 97.4% (inactive).
With `COc1ccc(C2=C(Br)C(=O)c3nc(C)ccc3C2=O)cc1` the figure was 87.1% (inactive).
With `O=C(Nc1ccccc1[N+](=O)[O-])c1ccc(Cl)c(Cl)c1` the figure was 65.7% (inactive); with `CN(C)/N=C/c1ccccc1O`, 97.8% (inactive).
With `COc1cc(C(=O)c2cnc(-c3ccc4cc[nH]c4c3)[nH]2)cc(OC)c1OC` the figure was -23.2% (active); with `COc1ccc(/C=C/C(=O)c2cccc(NC(=O)CSc3nc4ccccc4c(=O)n3-c3ccccc3)c2)cc1OC`, 108% (inactive); with `OC(CCN1CCCC1)(c1ccccc1)C1CCCCC1` (centres undefined), 92% (inactive).
Regarding `O=C1/C=C/[C@@H](O)[C@@H]2C[C@@H](O)C[C@H]2/C=C/CCC[C@H](CCc2ccc(NC(=S)Nc3ccc4c(c3)C(=O)OC43c4ccc(O)cc4Oc4cc(O)ccc43)cc2)O1`, the growth is -17.5% (active).
With `CNC(=O)c1c(NC(=O)c2ccc(F)cc2F)sc2c1CCC(=O)C2` the figure was -15.5% (active); with `O=[N+]([O-])c1ccc(N/N=C\c2ccc(O)cc2O)nc1`, 56% (inactive); with `CCc1c(CC(=O)O)c2cc(C)ccc2n1Cc1ccc(Cl)cc1`, 95.3% (inactive) and 94.5% (inactive).
For the compound `Cn1cc(-c2csc(-c3c[nH]c4ncccc34)n2)c2cc(F)cnc21`, the growth is -16% (active).
As for `C/C(Cc1ccc(Cl)cc1)=C(\c1ccc(O)cc1)c1ccc(Cl)cc1`, the growth is 101% (inactive).
With `Cc1c(C(=O)Nc2ccccc2F)sc2c(=O)[nH]cnc12` the figure was 106% (inactive).
